From article PMC7819943, “Rice protein-binding microarrays: a tool to detect cis-acting elements near promoter regions in rice”
Over roughly 68,000 sequences, “fluorescence intensity (a.u.)” has its median near 9,100; the highest 2% begin near 16,000. Only a selection was taken, and the highest values are over-represented in it overall.

These sequences were tested against OsWRKY34 (Oryza sativa, UniProt Q0JBA9 1-250) (assay: protein-binding microarray (RPBM); PBS, 2% BSA, 51.3 ng/ul salmon testes DNA, 50 uM zinc acetate, 200 nM TF, 25 C, 1 h; high values mean tight binding). Conditions: protein: recombinant; tags: N-terminal polyhistidine and DsRed monomer fusion (pET32a); label: CyDye5-dUTP incorporated in the synthesized complementary strand; 3' TTTTT single-stranded linker to array surface; dsDNA, one strand shown.
Chain of OsWRKY34 (Q0JBA9 entry or part of it): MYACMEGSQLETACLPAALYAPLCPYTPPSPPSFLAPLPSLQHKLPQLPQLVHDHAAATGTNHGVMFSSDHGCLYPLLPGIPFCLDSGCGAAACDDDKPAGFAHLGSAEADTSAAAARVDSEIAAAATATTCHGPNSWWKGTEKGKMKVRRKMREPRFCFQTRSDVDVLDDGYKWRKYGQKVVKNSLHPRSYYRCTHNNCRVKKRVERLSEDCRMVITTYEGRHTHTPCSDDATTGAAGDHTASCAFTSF
Procedure, shortened: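 Polyhistidine-tagged DsRed fusions of transcription factors, joined at the N-terminus, were expressed in E. coli BL21-CodonPlus and isolated on Ni–NTA. They were incubated at 200 nM for 1 h at 25 °C on a custom Agilent array, double-stranded and BSA-blocked, in PBS with 2% BSA, salmon testes DNA and 50 µM zinc acetate. The binding signal is per-feature fluorescence intensity (arbitrary units) read on an Axon 4000B scanner after washing.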

| Sequence | binding signal |
| --- | --- |
| TCCTATGCCTGCAGCCTGTATCAAAAAATTTTCACAATGTCGGAGTCACCTAGTGCAG | 8480 fluorescence intensity (a.u.) |
| CTTCCCTAAATGTTTGACGCCGTTGACTTTTCTAAACATGCGGAGTCACCTAGTGCAG | 18600 fluorescence intensity (a.u.) |
| TCTTTTTGTTTGACTTTTTTAAAACCACAGGTCACCCTTACGGAGTCACCTAGTGCAG | 14800 fluorescence intensity (a.u.) |
| TCCGTGACTATGCTTCTTCTTTTCTTTAATTTTCACCAGACGGAGTCACCTAGTGCAG | 8750 fluorescence intensity (a.u.) |
| TCCACCCATCCTCATCATTATCCTCTCTCTCCTCTCTCACCGGAGTCACCTAGTGCAG | 9640 fluorescence intensity (a.u.) |
| CATCTGTTTCTGAATATTTGACGCCGTTGACTTTTTAAAACGGAGTCACCTAGTGCAG | 19600 fluorescence intensity (a.u.) |
| GTATTGAGGGCTTAATCGTGGTCGTGGGATATTATTTCATCGGAGTCACCTAGTGCAG | 8390 fluorescence intensity (a.u.) |
| ATTACCACTGATGCTGCTTGGTTCGCAATACTTGCTTCTTCGGAGTCACCTAGTGCAG | 9730 fluorescence intensity (a.u.) |
| CTTCGCTTTCGTCACGTTCTTGATTTGGGCGGGCGCGGAGCGGAGTCACCTAGTGCAG | 8980 fluorescence intensity (a.u.) |
| GATTAGAATCCGGGTGGGCTGTTTCCACCACAAGAAACTACGGAGTCACCTAGTGCAG | 8990 fluorescence intensity (a.u.) |
| TCATTGACTTTTCGATCAACGTTTGACCATTTGTTTTATTCGGAGTCACCTAGTGCAG | 16700 fluorescence intensity (a.u.) |
| TTCCTTTGTTTAGTTGTTTGTTTTACATTCCACTCTACTACGGAGTCACCTAGTGCAG | 9220 fluorescence intensity (a.u.) |
| GCCTATCCACAACATCGTCGCAGGCCTTCTTTTTCCCTCGCGGAGTCACCTAGTGCAG | 8320 fluorescence intensity (a.u.) |
| AAAAAATACTATCTATGTACCCCTCCGTTTCTTTTTATTTCGGAGTCACCTAGTGCAG | 8890 fluorescence intensity (a.u.) |
| GGGGATCGGAGGGTGGGGATACGCATGGTGGATGGTAGTGCGGAGTCACCTAGTGCAG | 12600 fluorescence intensity (a.u.) |
| GCCACGAGTTCCACGGCCGCGGCGTCGTCGTCGTCGTCGTCGGAGTCACCTAGTGCAG | 8090 fluorescence intensity (a.u.) |
| GGGGAGGAATTATGGACTATTTGGATGGGCTTTTTTTACTCGGAGTCACCTAGTGCAG | 8030 fluorescence intensity (a.u.) |
| TTGGTTTGGTTGCTCCTCGCGCTGTTATTGGTTGCTCCTCCGGAGTCACCTAGTGCAG | 19900 fluorescence intensity (a.u.) |
| TAATTGTCTTCGTCAGGATCTTCTGCTAATTGTTTGATTTCGGAGTCACCTAGTGCAG | 8680 fluorescence intensity (a.u.) |
| GTTCATATAGTACGTACTTTTATTCGTTAGTATATATGACCGGAGTCACCTAGTGCAG | 9410 fluorescence intensity (a.u.) |
| CACCGTTGACTTTTTGACCAACGTTTGACCCTTTGTTTTACGGAGTCACCTAGTGCAG | 57700 fluorescence intensity (a.u.) |
| ATCTTATGGTGTATTTTTTTTTTCTCCGGTGCAGGTTGGTCGGAGTCACCTAGTGCAG | 8260 fluorescence intensity (a.u.) |

| Sequence | binding signal |
| --- | --- |
| ACTAGTTGAAGGAGTTGGGGCTATAAATGGGTGGTGCTATCGGAGTCACCTAGTGCAG | 10900 fluorescence intensity (a.u.) |
| ACTGTTCGTTTTTCCACTTAAGTTCTGCTTGGTTTTTTTTCGGAGTCACCTAGTGCAG | 16600 fluorescence intensity (a.u.) |
| AAGATAGATGCCACTAATTTTTACACTGTATTTTGTAACTCGGAGTCACCTAGTGCAG | 8290 fluorescence intensity (a.u.) |
| CTTCAAACTTTTAATTTTTCCGTCACATCGAACTTTTCTACGGAGTCACCTAGTGCAG | 9760 fluorescence intensity (a.u.) |
| CTGATTTTCATTTGAGAACAAAGTTTCTACGCATATTACCCGGAGTCACCTAGTGCAG | 8240 fluorescence intensity (a.u.) |
| CGCCGTTGACTTTTTTAAATATGTTTGACCGTTCGTCTTACGGAGTCACCTAGTGCAG | 39400 fluorescence intensity (a.u.) |
| CGTTCTGTCATTTGGGTTTTATGTTTGTTCTCTCTTGTTTCGGAGTCACCTAGTGCAG | 12000 fluorescence intensity (a.u.) |
| AGTTCGGGGTGGTTTAAAGTGTAAAAAAATGTTAATAAAACGGAGTCACCTAGTGCAG | 8870 fluorescence intensity (a.u.) |
| ACCTACCACCACCTTACCCTCTCGCTGACATCCCGGCCCCCGGAGTCACCTAGTGCAG | 12000 fluorescence intensity (a.u.) |
| TCTGGTTGATTGATCGATTTGGGGAATTGGGGATCTAGCTCGGAGTCACCTAGTGCAG | 12000 fluorescence intensity (a.u.) |
| CCCGGCGTCCTCCTGCTTCCCACCGCATCGTCGCTCGCCGCGGAGTCACCTAGTGCAG | 8120 fluorescence intensity (a.u.) |
| GGTGGTGCGCGAGCGTCGGCGGTCGGCGGGAGGGCGGGAGCGGAGTCACCTAGTGCAG | 9180 fluorescence intensity (a.u.) |
| TTTTTTTTTCATCGATGCTTATTTTTTCAGCCTTTACTTTCGGAGTCACCTAGTGCAG | 8640 fluorescence intensity (a.u.) |
| CGCGCCGCCCGCCGTCCCCATGCCACCGCGCTGCCCGCCGCGGAGTCACCTAGTGCAG | 10200 fluorescence intensity (a.u.) |
| AGAGGAGACAGAACCCCTGACTTTATACAGTTTGCAGTTACGGAGTCACCTAGTGCAG | 8340 fluorescence intensity (a.u.) |
| GAGATGCGGCACGGTTGGCTTGTTGACTTTTTCCGGCCCGCGGAGTCACCTAGTGCAG | 17500 fluorescence intensity (a.u.) |
| CCGTATTTTAATGCACGACACCTTTGACTTTTTGATAAACCGGAGTCACCTAGTGCAG | 9990 fluorescence intensity (a.u.) |
| GCTGTTATTGGTTGCTCCTCGCGGTCTCCTTTTTTGGTGACGGAGTCACCTAGTGCAG | 10800 fluorescence intensity (a.u.) |
| ATTTTGCCCCTTGTTGATCACCACAGAAGAACATGTGCTACGGAGTCACCTAGTGCAG | 9790 fluorescence intensity (a.u.) |
| CTTCTTAGCTTCCGTGTCATGTTTCTTTTTGTTATCTTTTCGGAGTCACCTAGTGCAG | 10800 fluorescence intensity (a.u.) |
| ATTCGATTTTCTTGCACCTAAACACATGCAACCCATCATTCGGAGTCACCTAGTGCAG | 10100 fluorescence intensity (a.u.) |
| CTTGCTGTTACGCACCACATTGATTTACTTTCTTTTTCTTCGGAGTCACCTAGTGCAG | 11600 fluorescence intensity (a.u.) |
